# In ChEMBL document CHEMBL3988442, “University of Dundee, Small-Polar-MMV Screening Library” (2021):
# Hit rate of the full screen: of about 69,000 compounds, about 1,000 (1.4%) showed an effect of 50% or more. This is one part of a sample in which strong results are shown more often than they occur.
# System: Leishmania donovani
# Assay: Leishmania intramacrophage assay
# Format: functional, organism-based
# Set-up: scale not given: in the data most compounds retested in dose-response had high values
smiles,measurement,setting,value
O=C(O)C(F)(F)F.O=S(=O)(NC1CCC12CCN(CC1CCOCC1)CC2)c1ccccc1 (stereo not given),Percent Effect,"30.3 µM, […]",17.74%
Clc1ccc2nc(N3CCC(NCCCC4CCOC4)CC3)sc2c1 (stereo not given),Percent Effect,"30.3 µM, […]",61.31%
c1cncc(-c2noc(CNc3ncnc4c3CCNCC4)n2)c1,Percent Effect,"30.3 µM, […]",35.11%
O=C(c1ccc(-c2ccccc2)[nH]c1=O)N1CCN(C2CC2)CC1,Percent Effect,"30.3 µM, […]",25.14%
CC(=O)Nc1ccc(C(=O)N(C)Cc2cccc(F)c2)s1,Percent Effect,"30.3 µM, […]",-28.94%
Cc1cccc(CN2CCc3ncnc(N4CCN(C)CC4)c3CC2)n1.O=C(O)C(F)(F)F.O=C(O)C(F)(F)F,Percent Effect,"30.3 µM, […]",55.42%
O=C(Nc1cc(C(F)(F)F)c[nH]c1=O)C1CCNCC1,Percent Effect,"30.3 µM, […]",29.22%
CC(=O)N1CCC(c2cncc(N3CCC(O)C3)n2)CC1 (stereo not given),Percent Effect,"30.3 µM, […]",8.685%
COc1cccc(OC)c1C(=O)N1C[C@@H](CN(C)C)[C@@H](CO)C1,Percent Effect,"30.3 µM, […]",-22.82%
COCCN1CC[C@H]2CN(Cc3ccc(C)s3)C[C@@H]2C1=O.O=C(O)C(F)(F)F,Percent Effect,"30.3 µM, […]",-9.099%
CC(Cc1cccc(F)c1)C(=O)NS(=O)(=O)c1ccc(F)cc1 (stereo not given),Percent Effect,"30.3 µM, […]",5.076%
CC(CN1CCOCC1)NC(=O)c1cccc2cn[nH]c12 (stereo not given),Percent Effect,"30.3 µM, […]",18.62%
CN(C)C(=O)c1cc2ncc(C(=O)NC3CCCC3)cc2n1C,Percent Effect,"30.3 µM, […]",-2.053%
Cc1ncccc1CNC1CCCN(Cc2noc(C3CC3)n2)C1 (stereo not given),Percent Effect,30 µM,51.55%
Cc1ccsc1CNC1CCCN(Cc2noc(C3CC3)n2)C1 (stereo not given),Percent Effect,30 µM,29.68%
Cc1ccc(CNC2CCCN(Cc3noc(C4CC4)n3)C2)s1 (stereo not given),Percent Effect,30 µM,1.737%
CCc1cc(N2CCC(NCc3ccc(C)o3)CC2)ncn1,Percent Effect,"30.3 µM, […]",57.16%
Cc1ccc(N2CCCC(NCc3ccc(C)o3)C2)nn1 (stereo not given),Percent Effect,"30 µM, 30.03 µM",1.465%
CCc1cc(N2CCC(Nc3ccc(Cl)cn3)CC2)ncn1,Percent Effect,"30.3 µM, […]",39.5%
COc1c(CNCCNC(=O)c2ccccc2)c(C)nn1C.Cl,Percent Effect,30 µM,37.81%
Cc1nc(C)n(CC2CCCCN2CCOc2cccc(C#N)c2)n1 (stereo not given),Percent Effect,30 µM,14.77%
Cc1noc(C(C)N2CCN(c3ncnc4ccccc34)CC2)n1 (stereo not given),Percent Effect,"30.3 µM, […]",-13.38%
Cc1noc(C(C)N2CCN(c3ncnc4sccc34)CC2)n1 (stereo not given),Percent Effect,"30.3 µM, […]",61.64%
CCc1noc(C(C)N2CCN(c3ncnc4sccc34)CC2)n1 (stereo not given),Percent Effect,"30.3 µM, […]",17.92%
Cc1cnn(C2CCCN(C(=O)c3cc[nH]n3)C2)c1 (stereo not given),Percent Effect,"30.3 µM, […]",9.905%
CCC(CN1CCCCC1)NC(=O)C1(c2ccc(F)cc2)CC1.O=C(O)CC(O)(CC(=O)O)C(=O)O (stereo not given),Percent Effect,"30.3 µM, […]",18.07%
CCC(CN1CCCC1)NC(=O)C1(c2cccc(F)c2)CC1.O=C(O)CC(O)(CC(=O)O)C(=O)O (stereo not given),Percent Effect,"30.3 µM, […]",43.99%
CCC(CN1CCCC1)NC(=O)C1(c2ccc(F)cc2)CC1 (stereo not given),Percent Effect,"30.3 µM, […]",52.84%
COCCCN1CCCN(C(C)c2nc(C3CC3)no2)CC1 (stereo not given),Percent Effect,"30 µM, 30.03 µM",35.53%
CCOc1ccc(C(=O)N(C)Cc2nccn2CC(F)(F)F)cc1,Percent Effect,"30.3 µM, […]",3.454%
CCC(C)c1ccc(NC(=O)C2CCN(C(=O)N(C)C)CC2)cc1 (stereo not given),Percent Effect,"30.3 µM, […]",18.48%
CCOc1ccnc(N2CCN(C(=O)c3ccncc3)CC2)n1,Percent Effect,30 µM,-11.04%
Cn1cc(CN2CCC3(CC2)CC(c2ccncc2)C(=O)N3)cn1.O=C(O)C(F)(F)F.O=C(O)C(F)(F)F (stereo not given),Percent Effect,"30 µM, 30.03 µM",3.212%
Cc1nc[nH]c1CN1CCC(C2CCN(CCc3ccccc3)C2)CC1 (stereo not given),Percent Effect,"30.3 µM, […]",22.99%
CCN(CC1CCCN(CCc2cccc(OC)c2)C1)C(=O)CN(C)C (stereo not given),Percent Effect,"30.3 µM, […]",48.28%
COc1ccccc1CCN1CCCC(CN(C)Cc2cc(C)n[nH]2)C1 (stereo not given),Percent Effect,"30.3 µM, […]",19.41%
Cc1nc[nH]c1CN(C)CC1CCCN(CCc2ccc(Cl)cc2)C1 (stereo not given),Percent Effect,"30 µM, 30.03 µM",95.69%
COc1ccc(CCN2CCCC(CN(C)Cc3[nH]cnc3C)C2)cc1 (stereo not given),Percent Effect,"30.3 µM, […]",-2.681%
Cc1nc(C)n(CC2CCCN(CCc3ccncc3)C2)n1 (stereo not given),Percent Effect,"30 µM, 30.03 µM",27.42%
Cc1cc(CN2CCC(C3CCN(CCc4ccccc4)C3)CC2)[nH]n1 (stereo not given),Percent Effect,"30.3 µM, […]",16.23%
CN(Cc1cccc(O)c1)CC1CCCN(CCc2ccc(Cl)cc2)C1 (stereo not given),Percent Effect,"30 µM, 30.03 µM",95.8%
CCOCCC(=O)N(C)Cc1noc(C(C)C)n1,Percent Effect,"30.3 µM, […]",0.5615%
COc1cccc(OCC2CCCN(C(=O)c3ncc(F)cc3F)C2)c1 (stereo not given),Percent Effect,"30.3 µM, […]",9.755%
Cc1ccc(-c2cnnc(N3CCCC3c3nonc3C)n2)o1 (stereo not given),Percent Effect,"30.3 µM, […]",17.41%
Cc1ccc(OCC(=O)Nc2ncccc2OC(F)F)cc1,Percent Effect,"30.3 µM, […]",23.14%
Cc1ccc(C(=O)NCCCNc2ccc(C(F)(F)F)cn2)cc1,Percent Effect,30 µM,23.85%
Cc1noc(CN2CCN(C(=O)N(C)C)CC2)n1,Percent Effect,30 µM,8.701%
COc1cccc2c1OCC(NC(=O)NCCC(N)=O)C2 (stereo not given),Percent Effect,"30.3 µM, […]",-3.86%
CC1CCC(NCCCN2CCOCC2)CC1 (stereo not given),Percent Effect,"30.3 µM, […]",41.59%
Cc1ccc(C)c(-n2ncc(C(=O)NCC3COC(C)(C)O3)c2N)c1 (stereo not given),Percent Effect,"30.3 µM, […]",6.712%
c1cn(Cc2ccc(N3CCCN(C4CCCC4)CC3)nc2)cn1,Percent Effect,"30.3 µM, […]",60.72%
CC1CCN(c2ccc(CNC(=O)NCCn3ccnc3)cn2)CC1,Percent Effect,"30.3 µM, […]",-10.4%
OC1CCN(C2CCN(c3ccc(Cn4ccnc4)cn3)CC2)CC1,Percent Effect,"30.3 µM, […]",61.02%
c1csc(CN2CCCN(c3ccc(Cn4ccnc4)cn3)CC2)c1,Percent Effect,"30.3 µM, […]",43.35%
CN(CC1CCN(c2ccccc2)C1)c1ccc(Cn2ccnc2)cn1 (stereo not given),Percent Effect,"30.3 µM, […]",-5.433%
Fc1ccc(N2CCCN(c3ccc(Cn4ccnc4)cn3)CC2)cc1,Percent Effect,"30.3 µM, […]",41.56%
CC(=O)NC1CCN(C(=O)c2cnc(COc3ccccc3)nc2O)C1 (stereo not given),Percent Effect,"30.3 µM, […]",6.861%
Cc1ccc(CN2CCc3onc(COc4cccnc4)c3C2)s1.O=C(O)C(F)(F)F.O=C(O)C(F)(F)F,Percent Effect,"30.3 µM, […]",-45.52%
O=S(=O)(NCc1ccnc(-n2ccnc2)c1)c1cncc(Cl)c1,Percent Effect,"30.3 µM, […]",-18.27%
COCCNC(=O)Cn1cc(OCc2ccc(F)cc2)c(=O)cc1CO,Percent Effect,"30.3 µM, […]",27.19%
CO[C@@H]1CCN(c2nnc(C)s2)C[C@@H]1Cc1ccccc1.O=C(O)C(F)(F)F,Percent Effect,"30.3 µM, […]",9.959%
Cc1nnc(N2CC[C@H](OCC3CC3)[C@@H](Cc3ccccc3)C2)s1.O=C(O)C(F)(F)F,Percent Effect,"30 µM, 30.03 µM",51.69%
Cc1nnc(N2CC[C@@H](OCC3CC3)[C@@H](Cc3ccccc3)C2)s1.O=C(O)C(F)(F)F,Percent Effect,"30.3 µM, […]",35.34%
O=C(Nc1cnccn1)[C@@H]1COC[C@H]2CN(C3CCC3)C[C@H]21.O=C(O)C(F)(F)F,Percent Effect,"30.3 µM, […]",-10.65%
CCc1nnc(Nc2cccc(C3CCN(CCO)CC3)n2)s1,Percent Effect,"30 µM, 30.03 µM",20.13%
